Platelet DG rel = inhibitors of platelet dense granule secretion, primary screen, cell-based, MLPCN, human platelets. human platelet-rich plasma, SFLLRN dense granule ATP release, luminescence. inhibition, %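 (compounds screened at 7.5 µM in platelet-rich plasma)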. 0.22% of 300,000 active. AID 1663, 2009;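 active = mean replicate score, as percent of positive control, at or above 50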
PPC-1+TRAIL kill = compounds killing PPC-1 cancer cells with TRAIL present, primary screen, TRAIL potentiator project, ATPLite luminescence, uHTS; cell killing (% activity), % at 4 µM or 5 µM; 0.41% of 220,000 active; PPC-1 cells + TRAIL, ATPLite viability luminescence;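 active = cell killing above 50% in the first pass at 4 µM, then a duplicate retest at 5 µM averaging 50% or more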
STAT3 inh-1 = IL-6 driven STAT3 reporter inhibitors, primary screen, U3A cells, luciferase, luminescence, MLSCN library | 0.89% of 190,000 active | inhibition, % at 5.5 µM | IL-6 STAT3-luciferase reporter; host cell line lacks STAT1;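 active = inhibition above the mean inhibition across all screened compounds plus 3 SD, cut at about 44% in these data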
STAT1 inh-1 = STAT1 signaling inhibitors, primary screen, cell-based, HTS, luciferase reporter; NIH 3T3 STAT1-luciferase reporter, IFN-gamma, luminescence; inhibition, % at 5.5 µM; 0.35% of 200,000 active; AID 920, 2007;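 active = inhibition above a set limit, the mean inhibition across all tested compounds plus 3 SD, cut at about 34% in these data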
C8 TRAIL sens = viability loss with TRAIL in NB7+C8 cells, primary screen, TRAIL sensitizer project, cell-based, ATPlite luminescence. inhibition (viability loss, TRAIL sensitization), % at 10 µM. 1% of 360,000 active. AID 624354, 2012;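 active = compounds causing at least 50% loss of cell viability in the single-dose screen, relative to plate controls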
STAT3 inh-2 = STAT3 reporter inhibitors, retest of hits, confirmation, U3A cells, luciferase, luminescence. shares compounds with STAT3 inh-1. IL-6 STAT3 luciferase reporter; cell line lacks STAT1. 45% of 1,200 active. inhibition, % at 5.7 µM;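 active = inhibition above the hit cutoff computed for the primary STAT3 screen, cut at about 44% in these data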
NFkB inh 2 = NF-kB reporter inhibitors in human cells, confirmation, counter-screen for STAT3 inhibitor project, cell-based, HEK293T, luciferase, TNF-alpha stimulus; shares compounds with STAT3 inh-1; TNF-alpha induced; inhibition, % at 5.7 µM; 36% of 1,200 active; AID 1308, 2008;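 active = inhibition above the mean of solvent-only control wells plus 3 SD, cutoff set per campaign, cut at about 13% in these data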
STAT1 inh STAT3c = STAT1 reporter inhibitors, IFN-gamma induced, confirmation, counter-screen for STAT3 inhibitor project, cell-based, NIH 3T3, luciferase luminescence. NIH 3T3 STAT1-luciferase reporter. 27% of 1,200 active. inhibition, % at 5.7 µM. shares compounds with STAT3 inh-1. AID 1317, 2008;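 active = inhibition above the mean plus 3 SD of solvent-only control wells, limit set per screening run, cut at about 16% in these data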
STAT1 inh-2 = STAT1 signaling inhibitors, confirmation, cell-based, HTS, luciferase reporter; 55% of 200 active; inhibition, % at 5.5 µM; NIH 3T3 STAT1-luciferase reporter, IFN-gamma, luminescence; AID 1263, 2008; shares compounds with STAT1 inh-1;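 active = triplicate mean inhibition exceeding the hit cutoff computed for the primary STAT1 screen, cut at about 35% in these data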
NFkB inh STAT1ct = NF-kB reporter inhibitors, TNF-alpha stimulated, counter-screen for STAT1 inhibitor project, cell-based, HEK293T, luciferase luminescence; shares compounds with STAT1 inh-1; TNF-alpha induced; inhibition, % at 5.7 µM; 30% of 200 active;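 active = inhibition above the mean of solvent-only control wells plus 3 SD of those wells, cut at about 15% in these data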
STAT3 inh 2 = STAT3 reporter inhibition by STAT1 hits, counter-screen for STAT1 inhibitor project, U3A cells, luciferase, luminescence, triplicate. shares compounds with STAT1 inh-1. IL-6 STAT3 luciferase reporter; cells lacking STAT1. inhibition, % at 5.7 µM. 20% of 200 active. AID 1310, 2008;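 active = inhibition above the mean of solvent-only control wells plus 3 SD, set per campaign, cut at about 25% in these data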
PPC1 cytotox = cytotoxicity in PPC-1 cells, confirmation, cytotoxicity control for TRAIL apoptosis potentiator project, cell-based, ATP content luminescence; shares compounds with PPC-1+TRAIL kill; PPC-1 viability, ATPlite luminescence, overnight; cytotoxicity, % at 5 µM; 50% of 1,200 active; AID 1447, 2008;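 active = reconfirmed compounds whose average cytotoxicity reaches 50% or more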
Numbers stand for hits; 0 = inactive; - = not tested or not shown. Compounds with a hit are over-represented: about 1.6% of the library has one in this group of screens.

SMILES | Platelet DG rel | PPC-1+TRAIL kill | STAT3 inh-1 | STAT1 inh-1 | C8 TRAIL sens | others
CC12CC[C@H]3[C@@H](CCC4(O)C[C@H](O)CCC34/C=N/NC(=O)Cc3ccccc3)C1(O)CCC2C1=CC(=O)OC1 (stereo partly specified) | 0 | 0 | - | - | 0
COC(=O)C1(F)C(=O)NC(=O)NC1O (stereo unspecified) | - | - | - | - | 0
Cc1ccc2c(c1)Oc1ccccc1N=C2 | - | - | - | - | 0
Oc1ccccc1-[n+]1c(-c2ccccc2)cc(-c2ccccc2)cc1-c1ccccc1 | 0 | - | - | - | 0
Fc1cccc(-c2ccc3c(c2)CN(c2cccc(Cl)c2)Cc2cnnn2-3)c1 | - | - | - | - | 0
c1cc2c(cc1N1CCCCC1)C1CC2CCN1 (stereo unspecified) | - | - | - | - | 0
CC1CCOC(=O)C=CC=CC(=O)OC2CC3OC4C5OC5(C)C(O)CC4(COC(=O)C1O)C2(C)C31CO1 (stereo unspecified) | - | - | - | - | 69.0
COC1CC2C=C(C)C=CC=CC(=O)NC(c3ccccc3)CC=CCCC(O)CC(=O)C2=C1O (stereo unspecified) | - | - | - | - | 96.7
COc1ccc(OC(=O)N(C)C[C@H]2OCc3cnnn3CCCC(=O)N([C@H](C)CO)C[C@H]2C)cc1 | - | - | - | - | 0
COc1ccc(CC2=NCCc3cc(OC)c(OC)cc32)cc1OC | - | - | - | - | 0
CC(=O)O[C@H]1C[C@@H]2OC3C=C(C)CCC3(C)[C@@]1(C)[C@@]21CO1 (stereo partly specified) | - | - | - | - | 0
COC(=O)C1CN(C#N)N(c2ccc(Cl)cc2)C12c1ccccc1-c1ccccc12 (stereo unspecified) | - | 0 | 0 | 0 | 91.3
Cc1ccc(-c2cc(-c3ccccc3)cc(-c3ccccc3)[n+]2-c2ccc(C(=O)O)cc2)cc1 | 0 | - | - | - | 0
Fc1ccc(N2Cc3ccccc3-n3nncc3C2)cc1 | - | - | - | - | 0
O=C(Nc1ccc(OC(=O)N2CCCCC2)cc1)N1CCOCC1 | 0 | 0 | 0 | 36 | 0 | STAT1 inh-2=0;NFkB inh STAT1ct=0;STAT3 inh 2=0
Cc1ccc2nc(N3CCN(C)CC3)[nH]c2c1 | 0 | 0 | 0 | 0 | 0 | PPC1 cytotox=0
CN(C)C(Cc1ccccc1)C(=O)c1ccccc1 (stereo unspecified) | 0 | 0 | 0 | 0 | 0
Clc1ccc(C(c2ccc(Cl)cc2)n2cc[n+](CC(OCc3ccc(Cl)cc3Cl)c3ccc(Cl)cc3Cl)c2)cc1 (stereo unspecified) | - | - | - | - | 94.5
COc1ccc(N/N=C/c2c(O)n(-c3ccc(C)c(C)c3)c(=O)[nH]c2=O)cc1 | 0 | 0 | 48 | 0 | 0 | STAT3 inh-2=0;NFkB inh 2=0;STAT1 inh STAT3c=0
COC1C(O)C(C)OC(OC2CCC3(C)C(CCC4C3C(O)CC3(C)C(C5=CC(=O)OC5)CCC43O)C2)C1O (stereo unspecified) | - | - | - | - | 68.1
CN1CC=C(/C=C/c2ccc(-c3ccccc3)cc2)CC1 | 0 | - | - | - | -
CNC(=O)Oc1cccc(-c2cn3cc(Cl)ccc3n2)c1 | 0 | 86 | 92 | 0 | 80 | STAT3 inh-2=82;NFkB inh 2=0;STAT1 inh STAT3c=0
O=C(NN=Cc1ccc(N(CCCl)CCCl)cc1)c1cccnc1 | - | - | - | - | 0
Nc1ncnc2c1ncn2[C@@H]1O[C@H](COP(=O)(O)CP(=O)(O)O)[C@@H](O)[C@H]1O | - | - | - | - | 0
O=C(Nc1ccncc1)c1cccn(Cc2ccccc2)c1=O | 0 | 0 | 79 | 0 | 0 | STAT3 inh-2=74;NFkB inh 2=17;STAT1 inh STAT3c=0
SMILES | Platelet DG rel | PPC-1+TRAIL kill | STAT3 inh-1 | STAT1 inh-1 | C8 TRAIL sens | others
NNCc1ccccc1 | - | - | - | - | 0
CCN1CCN(CC(c2ccccc2)c2ccccc2)CC1 | 0 | - | - | - | 0
CCOC(=O)[C@]12Cc3cc(C)ccc3[C@H]1N(Cc1ccccc1)C(=O)c1cc(OC)ccc12 | - | - | - | - | 0
CCCCn1c(C)c(C(=O)O)c2cc(OC)ccc21 | 0 | 0 | 52 | 0 | 0 | STAT3 inh-2=0;NFkB inh 2=0;STAT1 inh STAT3c=0
CCOC(=O)[C@]12Cc3cc(C)ccc3[C@H]1N(CCC(=O)OC)C(=O)c1ccccc12 | - | - | - | - | 0
O=C(O)c1ccc(-[n+]2c(-c3ccccc3)cc(-c3ccccc3)cc2-c2ccccc2)cc1 | 0 | - | - | - | 0
CCOC(=O)[C@]12Cc3cc(C)ccc3[C@H]1N(C1CCCCC1)C(=O)c1ccccc12 | - | - | - | - | 92.1
CCN1/C(=C/C=C/C2=[N+](CC)c3ccccc3C2(C)C)C(C)(C)c2ccccc21 | - | - | - | - | 70.6
CCN(CCCl)c1cc(CN(C)C)cc(NC(=O)c2ccc(C(=O)Nc3cc(CN(C)C)cc(N(CC)CCCl)c3)cc2)c1 | - | - | - | - | 94.6
CCOC(=O)[C@]12Cc3ccc(C)cc3[C@H]1N(C1CCCCC1)C(=O)c1ccccc12 | - | - | - | - | 86.4
Cc1ccc2n1Cc1cnnn1-c1ccccc1-2 | - | - | - | - | 0
COc1ccc(-c2ccc3c(c2)CN(C(=O)C(C)(C)C)Cc2cnnn2-3)cc1 | - | - | - | - | 0
CC(=O)OC1CCC2(C)C(CC(=O)C3C2CCC2(C)C(OC(C)=O)CCC32)C1 (stereo unspecified) | - | - | - | - | 0
CC1CCC[C@H](O)CCCCCc2cc(O)cc(O)c2C(=O)O1 (stereo partly specified) | 0 | 0 | 0 | 0 | 0
CC12Nc3ccccc3C(=O)N1Cc1cnnn1-c1ccccc12 (stereo unspecified) | - | - | - | - | 0
CN(C)c1ccc(/C=C/[N+](=O)[O-])cc1 | 0 | 0 | 0 | 0 | 0
CC(=O)O[C@H]1[C@H]2O[C@]23[C@@H]2CC[C@]4(O)C[C@@H](O)CC[C@]4(C)C2CC[C@]3(C)[C@H]1c1ccc(=O)oc1 (stereo partly specified) | - | - | - | - | 64.2
CCn1nc(-c2ccccc2)nc2c(=O)n(C)c(=O)nc1-2 | 0 | 0 | 62 | 0 | 0 | STAT3 inh-2=74;NFkB inh 2=49;STAT1 inh STAT3c=41
C[C@H]1CCC[C@@H](O)CCC/C=C/c2cc(O)cc(O)c2C(=O)O1 | 0 | 0 | 60 | 0 | 0 | STAT3 inh-2=48;NFkB inh 2=0;STAT1 inh STAT3c=0
CC1(C)CC(=O)C(C=NCCN2CCN(C(=O)Cc3ccc(F)cc3)CC2)=C(O)C1 | 0 | 0 | 0 | 34 | 0 | STAT1 inh-2=0;NFkB inh STAT1ct=0;STAT3 inh 2=0
CC(=O)N(C)C1=Nc2ccc(Cl)cc2C(c2ccccc2)=[N+]([O-])C1 | - | - | - | - | 0
Cc1ccc(C[n+]2c(-c3ccc(C)cc3)cc(-c3ccc(C)cc3)cc2-c2ccc(C)cc2)cc1 | 0 | - | - | - | 63.0
